# PubChem BioAssay (NCATS)
# Inconclusive results are not listed. Where a call stands in place of a potency, no number is given. The source made the active and inactive calls. The call rests on the fitted dose curve; in most records, active means well fitted inhibition curve with a large enough effect; inconclusive means small, poorly fitted or top-dose-only effect; inactive means flat fitted curve, though single readings scatter.
# Tested on: CP315
# Assay: qHTS profiling for inhibitors of Plasmodium falciparum proliferation (AID 504749); further: nearly all actives have a fitted effect of over 60% in size
# Conditions: P. falciparum in erythrocytes, SYBR Green DNA, 72 h; series mostly up to 28.7 µM
# Outline: (§1)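 Three-day growth assay of blood-stage parasites in erythrocytes (0.3% parasitemia, 2.5% hematocrit) at 37 C, 5% CO2, quantified by SYBR Green DNA staining after overnight detergent lysis.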
# Potency means the concentration at half of the fitted maximal effect.
row,SMILES,Potency
1,Nc1ccccc1C(=O)O,inactive
2,O=C(O)CCCc1ccc(N(CCCl)CCCl)cc1,inactive
3,Nc1nc(N)nc(NC2CC2)n1,inactive
4,O=c1oc2ccccc2c(O)c1Cc1c(O)c2ccccc2oc1=O,inactive
5,O=C1Nc2ccc(Cl)cc2C(c2ccccc2Cl)=NC1O (stereo not given),inactive
6,O=C1c2ccccc2C(=O)C1C(=O)C(c1ccccc1)c1ccccc1,inactive
7,CC(C)=CC1C(C(=O)OCN2C(=O)C3=C(CCCC3)C2=O)C1(C)C (stereo not given),inactive
8,CN1C(=O)COc2c(C(=O)NC3CN4CCC3CC4)cc(Cl)cc21 (stereo not given),inactive
9,CCC1(CC)C(=O)C=CNC1=O,inactive
10,NCCc1ccc(O)cc1,inactive

# Tested on: CP325
# Assay: as above
# Conditions: P. falciparum in erythrocytes, SYBR Green DNA, 72 h; series mostly up to 28.7 µM
# Outline: as §1
SMILES,Potency,"activity, negative = inhibition"
Cc1ncsc1CCCl,inactive,–
c1ccc2c(c1)sc1ccccc12,inactive,–
CCOC(=O)CC(SP(=S)(OC)OC)C(=O)OCC (stereo not given),inactive,–
CCCC(C)(COC(N)=O)COC(N)=O,inactive,–
O=C1Nc2ccc(Cl)cc2C(c2ccccc2)=NC1O (stereo not given),inactive,–
CCCCC/C=C\C/C=C\C/C=C\C/C=C\CCCC(=O)NCC(=O)O,–,2.88% [at 2.67 µM] (inactive)
CNC(C)(C)Cc1ccccc1,inactive,–
CCCCCCC(=O)CCCCCC/C=C/C[C@@H](O)[C@H](O)[C@@](N)(CO)C(=O)O,inactive,–
CN1C[C@H](C(=O)N[C@]2(C)O[C@@]3(O)[C@@H]4CCCN4C(=O)[C@H](Cc4ccccc4)N3C2=O)C=C2c3cccc4[nH]cc(c34)C[C@H]21,6.75 µM (active),–
CCC1(c2ccccc2)C(=O)N(COC)C(=O)N(COC)C1=O,inactive,–
NC(=O)CS(=O)C(c1ccccc1)c1ccccc1 (stereo not given),inactive,–
O=c1[nH]oc2c1CCNC2,inactive,–
COc1c2c(cc3c1OCO3)CCN(C)C2,inactive,–
CCCCCCCCCC(=O)O[C@H]1CC[C@H]2[C@@H]3CCC4=CC(=O)CC[C@@H]4[C@H]3CC[C@]12C,inactive,–
COP(=S)(OC)Oc1ccc(SC)c(C)c1,inactive,–
CCC(C)(C)c1ccc(O)cc1,inactive,–
O=C(Nc1ccc(Br)cc1)c1cc(Br)cc(Br)c1O,inactive,–
Clc1ccc2c(c1)C(c1ccccc1)=NCc1nncn1-2,inactive,–
C[C@]12CC[C@@H]3c4ccc(OC(=O)N(CCCl)CCCl)cc4CC[C@H]3[C@@H]1CC[C@@H]2O,inactive,–
CN1C(=O)CCS(=O)(=O)C1c1ccc(Cl)cc1 (stereo not given),inactive,–
Nc1ccccc1C(=O)O,inactive,–
O=C(O)CCCc1ccc(N(CCCl)CCCl)cc1,inactive,–
Nc1nc(N)nc(NC2CC2)n1,inactive,–
O=c1oc2ccccc2c(O)c1Cc1c(O)c2ccccc2oc1=O,inactive,–
O=C1Nc2ccc(Cl)cc2C(c2ccccc2Cl)=NC1O (stereo not given),inactive,–
O=C1c2ccccc2C(=O)C1C(=O)C(c1ccccc1)c1ccccc1,inactive,–
CC(C)=CC1C(C(=O)OCN2C(=O)C3=C(CCCC3)C2=O)C1(C)C (stereo not given),inactive,–
CN1C(=O)COc2c(C(=O)NC3CN4CCC3CC4)cc(Cl)cc21 (stereo not given),inactive,–
CCC1(CC)C(=O)C=CNC1=O,inactive,–
NCCc1ccc(O)cc1,inactive,–

# Tested on: CP329
# Assay: as above
# Conditions: P. falciparum in erythrocytes, SYBR Green DNA, 72 h; series mostly up to 28.7 µM
# Outline: as §1
SMILES,Potency,"activity, negative = inhibition"
Cc1ncsc1CCCl,inactive,–
c1ccc2c(c1)sc1ccccc12,inactive,–
CCOC(=O)CC(SP(=S)(OC)OC)C(=O)OCC (stereo not given),inactive,–
CCCC(C)(COC(N)=O)COC(N)=O,inactive,–
O=C1Nc2ccc(Cl)cc2C(c2ccccc2)=NC1O (stereo not given),inactive,–
CCCCC/C=C\C/C=C\C/C=C\C/C=C\CCCC(=O)NCC(=O)O,–,5.14% [at 2.67 µM] (inactive)
CNC(C)(C)Cc1ccccc1,inactive,–
CCCCCCC(=O)CCCCCC/C=C/C[C@@H](O)[C@H](O)[C@@](N)(CO)C(=O)O,inactive,–
CN1C[C@H](C(=O)N[C@]2(C)O[C@@]3(O)[C@@H]4CCCN4C(=O)[C@H](Cc4ccccc4)N3C2=O)C=C2c3cccc4[nH]cc(c34)C[C@H]21,15.1 µM (active),–
CCC1(c2ccccc2)C(=O)N(COC)C(=O)N(COC)C1=O,inactive,–
NC(=O)CS(=O)C(c1ccccc1)c1ccccc1 (stereo not given),inactive,–
O=c1[nH]oc2c1CCNC2,inactive,–
COc1c2c(cc3c1OCO3)CCN(C)C2,inactive,–
CCCCCCCCCC(=O)O[C@H]1CC[C@H]2[C@@H]3CCC4=CC(=O)CC[C@@H]4[C@H]3CC[C@]12C,inactive,–
COP(=S)(OC)Oc1ccc(SC)c(C)c1,inactive,–
CCC(C)(C)c1ccc(O)cc1,inactive,–
O=C(Nc1ccc(Br)cc1)c1cc(Br)cc(Br)c1O,inactive,–
Clc1ccc2c(c1)C(c1ccccc1)=NCc1nncn1-2,inactive,–
C[C@]12CC[C@@H]3c4ccc(OC(=O)N(CCCl)CCCl)cc4CC[C@H]3[C@@H]1CC[C@@H]2O,inactive,–
CN1C(=O)CCS(=O)(=O)C1c1ccc(Cl)cc1 (stereo not given),inactive,–
Nc1ccccc1C(=O)O,inactive,–
O=C(O)CCCc1ccc(N(CCCl)CCCl)cc1,inactive,–
Nc1nc(N)nc(NC2CC2)n1,inactive,–
O=c1oc2ccccc2c(O)c1Cc1c(O)c2ccccc2oc1=O,inactive,–
O=C1Nc2ccc(Cl)cc2C(c2ccccc2Cl)=NC1O (stereo not given),inactive,–
O=C1c2ccccc2C(=O)C1C(=O)C(c1ccccc1)c1ccccc1,inactive,–
CC(C)=CC1C(C(=O)OCN2C(=O)C3=C(CCCC3)C2=O)C1(C)C (stereo not given),inactive,–
CN1C(=O)COc2c(C(=O)NC3CN4CCC3CC4)cc(Cl)cc21 (stereo not given),inactive,–
CCC1(CC)C(=O)C=CNC1=O,inactive,–
NCCc1ccc(O)cc1,inactive,–
